Screening data as filed in PubChem BioAssay.
AmpC detergent: qHTS Inhibitors of AmpC Beta-Lactamase (assay with detergent) | AmpC hydrolysis of nitrocefin, absorbance 480 nm, 0.01% Triton | Potency, µM (doses to about 114 µM), actives largely listed as inhibitors | 370,000 compounds, 0.041% hits | AID 485294, 2010; further: nearly all actives have a fitted effect of over 25% in size
Target sequence (P00811 whole entry, looked up): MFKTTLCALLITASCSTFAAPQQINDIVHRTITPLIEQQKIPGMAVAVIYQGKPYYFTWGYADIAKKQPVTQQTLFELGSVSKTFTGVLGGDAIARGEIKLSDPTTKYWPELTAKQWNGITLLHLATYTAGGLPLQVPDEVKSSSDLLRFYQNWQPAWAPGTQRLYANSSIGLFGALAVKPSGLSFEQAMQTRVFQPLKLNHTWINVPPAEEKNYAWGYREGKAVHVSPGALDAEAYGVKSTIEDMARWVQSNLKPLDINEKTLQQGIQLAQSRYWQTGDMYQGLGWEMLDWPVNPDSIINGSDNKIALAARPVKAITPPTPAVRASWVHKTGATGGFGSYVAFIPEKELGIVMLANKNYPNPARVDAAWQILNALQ
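AmpC (5.3 nM in the dispensed reagent) in 20 mM phosphate pH 7.0 with 0.01% (detergent screen) or 0.0001% Triton X-100 was preincubated with compounds for 15 min at room temperature. Nitrocefin was then added from an 800 uM solution, and hydrolysis was followed at 480 nm.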
AmpC inh no detg: qHTS Inhibitors of AmpC Beta-Lactamase (assay without detergent); 330,000 compounds, 0.52% hits; Potency, µM (highest dose often 57.1 µM), usual class: inhibitors; AmpC nitrocefin hydrolysis, absorbance 480 nm, 0.0001% Triton; P00811; further: nearly all actives have a fitted effect of over 20% in size
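20 mM phosphate pH 7.0 + 0.01% (detergent screen) or 0.0001% Triton X-100; 5.3 nM AmpC reagent; cpd preinc 15 min RT; nitrocefin (800 uM stock) to start; A480 q20 s × 4 min; Activity was normalised to no-enzyme and no-compound control wells.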
NS1 inh: qHTS Assay for Inhibitors of Influenza NS1 Protein Function; 270,000 compounds, 0.4% hits; AID 2326, 2010; Potency, µM (series often up to 46.1 µM); calls by dose curve; further: actives are rising curves; nearly all actives have a fitted effect of over 50% in size
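Recovery from NS1-induced slow growth read by OD600 in budding yeast switched to galactose assay medium (pH 6.0, -URA) at 1:100 dilution. Compound 23 nl per well; the matching strain lacking NS1 serves as control.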
AMA1-RON2 inh: qHTS for Inhibitors of AMA1-RON; Towards Development of Antimalarial Drug Lead: Primary Screen | Plasmodium falciparum AMA1 (3D7) - RON2 peptide interaction | AlphaScreen AMA1-biotinylated RON2 peptide binding | Potency, µM (titrated, usually from 58.2 µM), actives largely listed as inhibitors | 360,000 compounds, 0.2% hits; further: nearly all actives have a fitted effect of over 45% in size
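AMA1 (3D7) with his tag at 25 nM final met compounds first, then biotinylated RON2 peptide at 25 nM; detection used donor plus acceptor beads, 10 µg/mL apiece, read by AlphaScreen after 30 min at room temperature.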
Of the large screens only hits and unclear results are named; the others gave an inactive call. The list is not random: actives were taken first. Their share in the collection is about 0.86%. Unless noted, the call rests on the fitted dose curve; in most records, active means well fitted curve in the direction sought with a large enough effect; inconclusive means small, poorly fitted or top-dose-only effect, or another doubt; inactive means no such curve, though single readings can be large; an effect the other way counts as inactive or inconclusive.

C/C(=N/Nc1cc(-c2ccccc2)nc(-c2ccccc2)n1)c1ccc(O)cc1	none
CCOC(=O)[C@@H](NC(=O)CC[C@H]1O[C@@H](n2ccc(=O)[nH]c2=O)[C@H](O)[C@@H]1O)C(C)C	none (no result: AmpC detergent, AmpC inh no detg, NS1 inh)
O=c1c2c(-c3ccco3)csc2nc(SCc2cn3cccnc3n2)n1-c1ccccc1	AmpC detergent inconclusive, AMA1-RON2 inh 15.8µM
CC(C)(CN1CCNCC1)NS(=O)(=O)c1ccc(Cl)cc1	none (no result: NS1 inh)
COCCCNC(=O)C(=O)Nc1cc2c3c(c1)CCN3C(=O)CC2	none
C=C[C@@H]1CN2CC[C@@H]1C[C@@H]2[C@H](O)c1ccnc2ccc(OC)cc12	none (no result: AmpC detergent, AmpC inh no detg, AMA1-RON2 inh)
COCCN(C(=O)Cc1cccs1)C(C(=O)NCc1ccc(OC)cc1)c1ccc(C)cc1 (stereo not given)	AmpC inh no detg 0.316µM
CCc1cccc(NC(=O)Nc2cccs2)c1	AmpC inh no detg 15.8µM
Cc1cc(C)c2c(CC(=O)NC3CCS(=O)(=O)C3)coc2c1 (stereo not given)	none
Cc1cc(C)cc(NC(=O)CCc2c(C)nn(-c3ccc(N4CCOCC4)nn3)c2C)c1	none
COc1cc(/C=C/C(=O)Nc2ccc(S(=O)(=O)Nc3ncccn3)cc2)ccc1OCC#N	none (no result: AmpC detergent, AmpC inh no detg, NS1 inh)
Cc1ccc(N=Nc2ccc(O)c3ncccc23)cc1	none
C#CCn1c(S(=O)(=O)Cc2ccccc2Cl)nc(-c2ccccc2)c1-c1ccccc1	AmpC inh no detg 4.5µM
c1ccc2c(c1)Nc1cc3ccccc3cc1S2	none
COc1ccc(NC(=O)NNC(=O)c2cc3ccccc3cc2O)cc1	AmpC inh no detg inconclusive
COC(=O)c1ccc(CN(c2ccccn2)S(=O)(=O)c2ccccc2)cc1	none
O=C(Nc1cccc(S(=O)(=O)NC2=NCCCCC2)c1)c1cc(-c2ccccc2)nc2ccccc12	none
CO[C@@]1(NC(=O)Cc2cccs2)C(=O)N2C(C(=O)O)=C(COC(N)=O)CS[C@@H]21	AmpC detergent 40µM
O=C(Cn1c(=O)oc2cc(S(=O)(=O)N3CCCC3)ccc21)N1CCN(c2ccccn2)CC1	AmpC detergent inconclusive, AmpC inh no detg 7.94µM
Cc1c(C(=O)N2CCN(Cc3ccc4c(c3)OCO4)CC2)sc2ncnc(N3CCN(c4ccccc4F)CC3)c12	none
CCOC(=O)c1cccc(NC(=O)c2cnc3sc(N4CCOCC4)nn3c2=O)c1	none (no result: AmpC inh no detg, NS1 inh, AMA1-RON2 inh)
CCNC(=S)N/N=C/c1cc(C)n(-c2ccc(Cl)cc2)c1C	AmpC inh no detg 28.2µM (no result: NS1 inh)
CCOC(=O)CCCCC(=O)c1[nH]c(=O)[nH]c1Cn1cnc2ccccc21	AMA1-RON2 inh 38µM
O=C1C=C(O)c2c(O)cc(O)c(O)c2C1=O	AMA1-RON2 inh 1µM (no result: AmpC detergent, AmpC inh no detg, NS1 inh)
CC(C)c1ccc(-c2nc(N3CCCCC3)[nH]c(=O)c2C#N)cc1	none
Cc1c(C(=O)N/N=C/c2ccncc2)nnn1-c1nonc1N	none (no result: NS1 inh)
CCc1nc2ccc(C(=O)NCCCN3CCCC3=O)cn2c1N(CC)Cc1cccc(Br)c1	none (no result: AmpC detergent, AmpC inh no detg, NS1 inh)
CCC(=O)NC(C)C(c1cccs1)N1CCN(Cc2ccccc2)CC1 (stereo not given)	AmpC detergent inconclusive, AmpC inh no detg 44.7µM
COC(=O)c1c(C)oc2c1cc(NS(=O)(=O)c1cccs1)c1ccccc12	AmpC inh no detg 11.2µM
CCOC(=O)c1ncccc1NC(=O)CC(=O)Nc1cccnc1C(=O)OCC	AMA1-RON2 inh 14µM (no result: AmpC detergent, AmpC inh no detg, NS1 inh)
COc1ccc(NC(=O)CN(C)CC(=O)N(CC(C)C)c2c(N)n(CC(C)C)c(=O)[nH]c2=O)cc1	none (no result: AmpC detergent, NS1 inh)
COc1cc2c(cc1OC)C(=Cc1ccc(N(C)C)cc1)C=C2	AMA1-RON2 inh 8.91µM (no result: AmpC detergent, AmpC inh no detg, NS1 inh)
COc1ccccc1C(=O)COC(=O)CCCN=C1NS(=O)(=O)c2ccccc21	none (no result: NS1 inh)
CC1CCN(C2=C(NS(=O)(=O)c3ccccc3)C(=O)c3ccccc3C2=O)CC1	AMA1-RON2 inh inconclusive
C/C(=N\NC(=O)CSCc1ccccc1Cl)c1cccc(NC(=O)c2ccccc2)c1	AmpC inh no detg 22.4µM
CCOC(=O)c1cc2c(ccn2C)n1CC(=O)N1CCN(c2ccccc2)CC1	AmpC detergent 31.6µM, NS1 inh inconclusive
CC1=NN(c2ccc(C)cc2)C(=O)/C1=C/c1ccc(-c2cc([N+](=O)[O-])ccc2O)o1	AmpC inh no detg 16µM
CCOC(=O)CN1CC23C=CC(O2)C(C(=O)Nc2ccc(C(C)=O)cc2)C3C1=O (stereo not given)	AmpC detergent inconclusive, AmpC inh no detg 1.1µM
C/C(=N\Nc1ccccc1)c1c(O)n(-c2ccccc2)c(=O)[nH]c1=O	none
Cc1ccc(N(C)C(=O)C2CCN(S(=O)(=O)c3c(C)noc3/C=C/c3c(C)cc(C)cc3C)CC2)cc1	none (no result: AmpC inh no detg, NS1 inh, AMA1-RON2 inh)
CCCn1c(SCC(=O)NC(C)(C)C)nnc1C(C)C	none
Cc1ccc(N=Cc2cc3c(cc2O)OC(N)=C(C#N)C3c2ccccc2)cc1 (stereo not given)	AmpC inh no detg 20µM
